Data: PubChem BioAssay (Tox21)
“And” between values parts separate entries of the source, which are not always exact repeats. Identical values can stand only once. Results filed as inconclusive are left out. Some structures have more than one record in an assay (separate samples or runs), and their calls can disagree. The source made the active and inactive calls. Unless noted, the call rests on the fitted dose curve; in most records, active means well fitted curve in the direction sought with a large enough effect in the repeat runs; inconclusive means weak or mixed curves; inactive means no such curve, though single readings can be large; an effect the other way counts as inactive or inconclusive.

How the values were obtained:
[1] = target: Estrogen receptor (Homo sapiens) (UniProt P03372); test: qHTS assay to identify small molecule antagonists of the estrogen receptor alpha (ER-alpha) signaling pathway using the BG1 cell line in the presence of 0.1 nM 17-beta-estradiol (AID 1259244); further: nearly all actives have a fitted effect of over 50% in size; further: potency means the concentration at half of the fitted maximal effect
Estrogen receptor (Homo sapiens), sequence (P03372 whole entry, looked up): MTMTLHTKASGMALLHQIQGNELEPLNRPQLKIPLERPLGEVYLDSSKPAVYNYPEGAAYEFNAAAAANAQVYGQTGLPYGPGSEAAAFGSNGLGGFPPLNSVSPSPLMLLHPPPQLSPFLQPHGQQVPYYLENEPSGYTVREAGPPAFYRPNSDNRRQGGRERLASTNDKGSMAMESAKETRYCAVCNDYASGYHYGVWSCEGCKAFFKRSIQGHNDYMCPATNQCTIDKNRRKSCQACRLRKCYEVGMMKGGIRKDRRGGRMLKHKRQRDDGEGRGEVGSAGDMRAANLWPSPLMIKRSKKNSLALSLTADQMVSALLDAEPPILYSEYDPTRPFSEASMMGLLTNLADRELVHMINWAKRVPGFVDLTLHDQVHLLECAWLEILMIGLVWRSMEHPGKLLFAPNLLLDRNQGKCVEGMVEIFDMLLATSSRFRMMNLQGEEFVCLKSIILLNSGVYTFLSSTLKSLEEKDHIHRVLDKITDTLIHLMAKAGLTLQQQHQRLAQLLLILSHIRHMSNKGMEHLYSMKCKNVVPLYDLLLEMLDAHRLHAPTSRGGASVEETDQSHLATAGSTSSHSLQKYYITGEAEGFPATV
Outline: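 Luminescence after ONE-Glo (30 min, room temperature) measured ERE-luciferase activity in VM7Luc4E2 cells treated 22 h with compound and 0.1 nM final 17beta-estradiol as stimulator.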

[2] = qHTS assay to identify small molecule HDAC inhibitors (AID 1259364);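 further: wild-type HCT-116 cells with endogenous class I/II HDAC activity; top concentration of the series differs between compounds; nearly all actives have a fitted effect of over 45% in size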
Outline: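 HCT-116 (wild type), 1,500 cells/well, overnight; compound 2 hr 37C 5% CO2; HDAC-Glo I/II reagent 30 min RT; luminescence readout.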

[3] = qHTS assay to identify small molecule HDAC inhibitors - cell viability counter screen (AID 1259365); further: series mostly up to about 92 µM; nearly all actives have a fitted effect of over 50% in size
Outline: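 CellTiter-Glo luminescence (30 min, room temperature) reported viability after a 2 h compound exposure at 37 C. Cells: wild-type HCT-116, 1,500 per well, seeded the night before.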

[4] = qHTS assay to identify small molecule agonists of the sonic hedgehog signaling (Shh) pathway - cell viability counter screen (AID 1259366); further: nearly all actives have a fitted effect of over 50% in size; further: potency means the concentration at half of the fitted maximal effect
Outline: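 Cytotoxicity counter screen: CellTiter-Fluor reagent added after 23 h compound exposure, then 1 h at 37C and fluorescence read. Cells were 3T3 Gli1-Luc, seeded 2,000 per well and dosed 4 h post-plating.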

[5] = qHTS assay to identify small molecule antagonists of the sonic hedgehog signaling (Shh) pathway - cell viability counter screen (AID 1259367); further: nearly all actives have a fitted effect of over 55% in size; further: potency means the concentration at half of the fitted maximal effect
Outline: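 Viability was read by CellTiter-Fluor fluorescence in the same wells, reagent added 23 hr into compound treatment and incubated 1 hr at 37C. The 3T3 Gli1-Luc reporter cells (2,000/well) received conditioned medium after compound and ran 24 hr.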

[6] = qHTS assay to identify small molecule agonists of the sonic hedgehog signaling (Shh) pathway (AID 1259368; calls by dose curve;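 further: NIH/3T3-derived 3T3Gli1-Luc cells carrying a stable Gli1-driven firefly luciferase reporter; series mostly up to about 92 µM; nearly all actives have a fitted effect of over 15% in size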)
Outline: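 Read-out: firefly luciferase luminescence from a Gli1 response element reporter stably integrated in NIH/3T3-derived 3T3Gli1-Luc cells, measured 30 min at room temperature after reagent addition. Compound exposure lasted 24 hr at 37 C, 5% CO2.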

[7] = qHTS assay to identify small molecule antagonists of the sonic hedgehog signaling (Shh) pathway (AID 1259369; calls by dose curve; further: nearly all actives have a fitted effect of over 45% in size; further: potency means the concentration at half of the fitted maximal effect)
Outline: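 Luminescence readout: firefly Luc under Gli1 response element in 3T3Gli1-Luc cells (NIH/3T3 clone). Antagonist mode, stimulation by conditioned medium; compound exposure 24hr at 37 C, 5% CO2.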

[8] = target: Estrogen receptor beta (Homo sapiens) (UniProt Q92731); test: qHTS assay to identify small molecule agonists of the estrogen receptor beta (ER-beta) signaling pathway (AID 1259377; active means well fitted activation curve with a large enough effect in the signal ratio in the repeat runs, not every such curve was filed as active; the % refers to the signal ratio)
Estrogen receptor beta (Homo sapiens), sequence (Q92731 whole entry, looked up): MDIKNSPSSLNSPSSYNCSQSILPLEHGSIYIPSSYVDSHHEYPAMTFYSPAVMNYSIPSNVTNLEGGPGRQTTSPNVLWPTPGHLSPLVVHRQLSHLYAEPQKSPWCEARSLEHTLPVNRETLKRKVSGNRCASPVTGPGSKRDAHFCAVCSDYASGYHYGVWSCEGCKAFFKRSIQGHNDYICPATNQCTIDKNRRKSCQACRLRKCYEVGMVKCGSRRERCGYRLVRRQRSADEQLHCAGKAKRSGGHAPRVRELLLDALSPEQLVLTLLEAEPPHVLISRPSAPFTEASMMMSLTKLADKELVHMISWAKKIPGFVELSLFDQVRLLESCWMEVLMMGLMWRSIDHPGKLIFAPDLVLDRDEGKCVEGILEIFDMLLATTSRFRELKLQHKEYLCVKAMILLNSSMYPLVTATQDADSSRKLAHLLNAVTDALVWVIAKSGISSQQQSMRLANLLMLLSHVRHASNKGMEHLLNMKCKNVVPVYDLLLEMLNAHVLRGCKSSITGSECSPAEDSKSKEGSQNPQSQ
Outline: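 Ratiometric beta-lactamase FRET read-out came after 2 h substrate loading at room temperature. It followed 16 h compound treatment at 37C of GripTite HEK293T cells carrying a UAS-bla reporter, plated in 2% charcoal-stripped FBS medium.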

[9] = target: Estrogen receptor beta (Homo sapiens) (UniProt Q92731); test: qHTS assay to identify small molecule antagonists of the estrogen receptor beta (ER-beta) signaling pathway (AID 1259378; active means well fitted inhibition curve with a large enough effect in the signal ratio in the repeat runs, not every such curve was filed as active; the % refers to the signal ratio)
Outline: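 Antagonist mode: compounds added to beta-lactamase reporter HEK293T ER-beta-UAS cells stimulated with E2 (1nM final), 16 hr at 37C. LiveBLAzer B/G FRET substrate, 2 hours room temperature, fluorescence read-out.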

[10] = qHTS assay to identify small molecule agonists of the androgen receptor (AR) signaling pathway in the presence of an antagonist - cell viability counter screen (AID 1259379); further: nearly all actives have a fitted effect of over 25% in size; further: potency means the concentration at half of the fitted maximal effect;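 on activity change, negative = cytotoxicity: MDA-kb2 human breast cancer cells carrying an MMTV luciferase reporter; series mostly up to about 92 µM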
Outline: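 Viability counter screen: CellTiter-Fluor fluorescence, measured in the same wells as the luciferase read-out. MDA-kb2 cells, 3,000/well, with nilutamide at 3.0uM final and compounds at 15 concentrations, 16 hr at 37C, 0% CO2.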

[11] = qHTS assay to identify small molecule agonists of the estrogen receptor beta (ER-beta) signaling pathway - cell viability counter screen (AID 1259380); further: nearly all actives have a fitted effect of over 30% in size; further: potency means the concentration at half of the fitted maximal effect
Outline: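 Luminescence read-out (CellTiter-Glo, 30 min, room temp) taken in the same wells as the beta-lactamase reporter assay; ER-beta-UAS-bla HEK293T cells exposed to DMSO-dissolved compounds for 16 hr at 37C in 2% charcoal-stripped FBS medium.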

[12] = qHTS assay to identify small molecule antagonists of the estrogen receptor beta (ER-beta) signaling pathway - cell viability counter screen (AID 1259382); further: nearly all actives have a fitted effect of over 55% in size; further: potency means the concentration at half of the fitted maximal effect;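 on activity change, negative = cytotoxicity: HEK293T cells carrying ER-beta-UAS-bla reporter stimulated with estradiol; series mostly up to about 92 µM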
Outline: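 Luminescent ATP read-out (CellTiter-Glo, 30 min, RT) taken in the same wells as the bla reporter assay. HEK293T ER-beta-UAS-bla cells in 2% charcoal-stripped FBS were exposed to compounds with 1nM E2 for 16 hr at 37C.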

[13] = target: Estrogen receptor (Homo sapiens) (UniProt P03372); test: qHTS assay to identify small molecule agonists of the estrogen receptor alpha (ER-alpha) signaling pathway in the presence of an antagonist (AID 1259383; calls by dose curve; further: top concentration of the series differs between compounds; nearly all actives have a fitted effect of over 15% in size)
Outline: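 Luciferase luminescence (ONE-Glo, 30min at room temperature) measured in VM7Luc4E2 cells after 22hr compound exposure at 15 concentrations, with 10.0nM ICI-182,780 final present; cells express endogenous ER-alpha and carry four EREs upstream of luciferase.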

[14] = qHTS assay to identify small molecule agonists or antagonists of the thyroid stimulating hormone receptor (TSHR) signaling pathway - wild type cell line counter screen (AID 1259384; calls by dose curve)
Outline: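 Counter screen in untransfected Hek293: compounds (15-point titration, triplicate) plus phosphodiesterase inhibitor Ro20-1724 added after 18 h plating; 30 min RT. Intracellular cAMP via competitive d2/cryptate immunoassay, 1 h incubation.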

[15] = target: Thyrotropin receptor (Homo sapiens) (UniProt P16473); test: qHTS assay to identify small molecule antagonists of the thyroid stimulating hormone receptor (TSHR) signaling pathway (AID 1259385; calls by dose curve; further: nearly all actives have a fitted effect of over 20% in size; further: potency means the concentration at half of the fitted maximal effect)
Thyrotropin receptor (Homo sapiens), sequence (P16473 whole entry, looked up): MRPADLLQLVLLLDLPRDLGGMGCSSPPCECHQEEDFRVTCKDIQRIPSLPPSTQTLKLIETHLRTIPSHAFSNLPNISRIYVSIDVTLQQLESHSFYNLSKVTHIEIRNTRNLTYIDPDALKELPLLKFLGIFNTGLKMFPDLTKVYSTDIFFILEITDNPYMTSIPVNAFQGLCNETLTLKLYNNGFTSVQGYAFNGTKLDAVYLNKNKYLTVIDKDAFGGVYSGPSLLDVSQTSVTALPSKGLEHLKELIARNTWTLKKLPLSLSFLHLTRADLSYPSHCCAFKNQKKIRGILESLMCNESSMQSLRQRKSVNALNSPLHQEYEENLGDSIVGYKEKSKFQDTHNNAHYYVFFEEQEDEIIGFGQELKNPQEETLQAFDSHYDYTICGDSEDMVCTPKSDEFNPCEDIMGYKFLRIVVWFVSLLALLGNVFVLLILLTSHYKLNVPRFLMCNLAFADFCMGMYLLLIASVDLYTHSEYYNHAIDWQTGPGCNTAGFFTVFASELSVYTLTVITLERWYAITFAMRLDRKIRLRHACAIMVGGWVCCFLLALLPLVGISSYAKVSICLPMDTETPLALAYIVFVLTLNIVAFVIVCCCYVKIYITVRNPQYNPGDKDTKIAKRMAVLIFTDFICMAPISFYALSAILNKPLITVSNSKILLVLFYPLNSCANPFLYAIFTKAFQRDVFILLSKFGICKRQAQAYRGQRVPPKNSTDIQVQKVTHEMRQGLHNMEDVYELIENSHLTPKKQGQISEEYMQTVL
Outline: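 Antagonist mode: compound-treated TSHR-expressing HEK293 cells were stimulated with 1.5 ng/mL TSH (final) in presence of Ro20-1724 for 30 min at RT. HTRF cAMP detection after 1 h; each compound tested at 15 concentrations, triplicate.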

[16] = qHTS assay to identify small molecule agonists of the estrogen receptor alpha (ER-alpha) signaling pathway in the presence of an antagonist - cell viability counter screen (AID 1259386);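 further: cells exposed to compounds for 22 h at 37 °C before the viability read; nearly all actives have a fitted effect of over 30% in size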; further: potency means the concentration at half of the fitted maximal effect; on activity change, negative = cytotoxicity: series mostly up to about 92 µM
Outline: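 Read-out: CellTiter-Fluor fluorescence after 1hr reagent incubation, measured in the same wells as the luciferase readout. VM7Luc4E2 cells were exposed to 15 compound concentrations with 10.0nM ICI-182,780 for 22hr at 37C.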

[17] = target: Progesterone receptor (Homo sapiens) (UniProt P06401); test: qHTS assay to identify small molecule agonists of the progesterone receptor (PR) signaling pathway (AID 1346784; calls by dose curve; further: nearly all actives have a fitted effect of over 30% in size)
Progesterone receptor (Homo sapiens), sequence (P06401 whole entry, looked up): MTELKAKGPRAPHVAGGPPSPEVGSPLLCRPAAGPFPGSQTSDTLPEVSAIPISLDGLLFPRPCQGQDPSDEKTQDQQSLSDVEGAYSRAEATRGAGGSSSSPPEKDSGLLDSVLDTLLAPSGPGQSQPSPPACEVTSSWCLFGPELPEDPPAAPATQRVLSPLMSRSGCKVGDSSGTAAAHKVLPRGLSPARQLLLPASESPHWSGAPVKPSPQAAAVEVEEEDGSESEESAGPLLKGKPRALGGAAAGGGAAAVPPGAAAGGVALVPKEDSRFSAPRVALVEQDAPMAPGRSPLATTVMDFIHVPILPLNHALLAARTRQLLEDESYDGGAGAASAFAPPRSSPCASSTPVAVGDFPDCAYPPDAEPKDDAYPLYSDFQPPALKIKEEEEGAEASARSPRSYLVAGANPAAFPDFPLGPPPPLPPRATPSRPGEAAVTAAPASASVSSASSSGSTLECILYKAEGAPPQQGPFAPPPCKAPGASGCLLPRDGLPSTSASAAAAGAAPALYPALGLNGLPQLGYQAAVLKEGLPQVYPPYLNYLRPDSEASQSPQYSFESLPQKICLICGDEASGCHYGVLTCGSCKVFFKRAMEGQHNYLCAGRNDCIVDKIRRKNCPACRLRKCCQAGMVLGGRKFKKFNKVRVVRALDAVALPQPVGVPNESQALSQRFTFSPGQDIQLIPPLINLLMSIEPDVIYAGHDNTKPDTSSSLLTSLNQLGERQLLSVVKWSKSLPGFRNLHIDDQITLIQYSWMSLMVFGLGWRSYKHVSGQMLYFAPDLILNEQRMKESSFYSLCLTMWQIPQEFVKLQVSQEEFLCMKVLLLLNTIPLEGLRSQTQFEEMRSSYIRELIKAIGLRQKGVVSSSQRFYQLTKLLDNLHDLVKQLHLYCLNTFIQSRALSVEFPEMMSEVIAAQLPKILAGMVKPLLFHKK
Outline: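 Agonist qHTS: compounds pinned onto 3,000 PR-UAS-bla HEK 293T cells per well in charcoal-stripped serum medium, 16hr at 37C, then beta-lactamase activity measured by LiveBLAzer FRET fluorescence after 2 hours at room temperature.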
On the % scale 0 is the no-effect control and ±100 the full control effect.

CC(C)=C1CC[C@@H](C)CC1=O
inactive: Potency [1] | Potency [2] | Potency [3] | Potency [4] | Potency [5] | Potency [6] | Potency [7] | Potency [8] | Potency [9] | Potency [10] | Potency [11] | Potency [12] | Potency [13] | outcome [14] | Potency [15] | Potency [16] | outcome [17]

CCCCCCCCCCCCCOP(=O)(O)O
inactive: Potency [1] | Potency [2] | Potency [3] | Potency [4] | Potency [5] | Potency [6] | Potency [7] | Potency [8] | Potency [10] | Potency [12] | Potency [13] | Potency [15]

CC1(C)C(=O)N(CO)C(=O)N1CO
inactive: Potency [1] | Potency [2] | Potency [3] | Potency [4] | Potency [5] | Potency [6] | Potency [7] | Potency [8] | Potency [9] | Potency [10] | Potency [11] | Potency [12] | Potency [13] | Potency [15] | Potency [16] | outcome [17]

ClC/C=C\CCl
inactive: Potency [1] | Potency [2] | Potency [3] | Potency [4] | Potency [5] | Potency [6] | Potency [7] | Potency [10] | Potency [11] | Potency [12] | Potency [13] | outcome [14] | Potency [15] | Potency [16] | outcome [17]

Cc1cc(C)c(C=O)c(C)c1
inactive: Potency [1] | Potency [2] | Potency [3] | Potency [4] | Potency [5] | Potency [6] | Potency [7] | Potency [10] | Potency [11] | Potency [12] | Potency [13] | outcome [14] | Potency [15] | Potency [16] | outcome [17]

Cc1cncc(C)c1
inactive: Potency [1] | Potency [2] | Potency [3] | Potency [4] | Potency [5] | Potency [6] | Potency [7] | Potency [8] | Potency [9] | Potency [11] | Potency [12] | Potency [13] | outcome [14] | Potency [15] | Potency [16] | outcome [17]

CCc1ccc(O)c(C(C)(C)C)c1
inactive: Potency [1] | Potency [2] | Potency [3] | Potency [4] | Potency [5] | Potency [6] | Potency [7] | Potency [8] | Potency [9] | Potency [10] | Potency [13] | Potency [15] | Potency [16] | outcome [17]

CCC(C)C(=O)OC (centres undefined)
inactive: Potency [1] | Potency [2] | Potency [3] | Potency [4] | Potency [5] | Potency [6] | Potency [7] | Potency [10] | Potency [11] | Potency [12] | Potency [13] | Potency [15] | Potency [16] | outcome [17]

Cn1cnc2ncnc(N)c21
inactive: Potency [1] | Potency [2] | Potency [3] | Potency [4] | Potency [5] | Potency [6] | Potency [7] | Potency [8] | Potency [9] | Potency [10] | Potency [11] | Potency [12] | Potency [13] | outcome [14] | Potency [15] | Potency [16] | outcome [17]

CCCCCCCCCCCCCc1ccccc1
inactive: Potency [1] | Potency [2] | Potency [3] | Potency [4] | Potency [5] | Potency [6] | Potency [7] | Potency [10] | Potency [11] | Potency [12] | Potency [13] | outcome [14] | Potency [15] | Potency [16] | outcome [17]

CCC(=O)CC(C)CC (centres undefined)
inactive: activity change, negative = inhibition [1] 2.34% [at 0.349 µM] | activity change, negative = inhibition [2] 2.62% [at 0.349 µM] | activity change, negative = cytotoxicity [3] 3.99% [at 0.349 µM] | viability change, negative = cytotoxic [4] 4% [at 0.349 µM] | viability change, negative = cytotoxic [5] 2.54% [at 0.349 µM] | activity change [6] -0.87% [at 0.349 µM, stronger effect = higher value] | activity change, negative = inhibition [7] 19.5% [at 0.349 µM] | activity change, negative = cytotoxicity [10] 0.759% [at 0.35 µM] | activity change, negative = cytotoxicity [11] 3.56% [at 0.349 µM] | activity change, negative = cytotoxicity [12] 9.77% [at 0.349 µM] | activation [13] -1.38% [at 0.349 µM] | cAMP activity change [14] -1.63% [at 0.349 µM] | activity change, negative = inhibition [15] 1.62% [at 0.349 µM] | activity change, negative = cytotoxicity [16] 1.18% [at 0.349 µM] | activation [17] -0.264% [at 0.349 µM]

Cc1cc(=O)[nH]c(=O)[nH]1
inactive: Potency [1] | Potency [2] | Potency [3] | Potency [4] | Potency [5] | Potency [6] | Potency [7] | Potency [8] | Potency [9] | Potency [10] | Potency [11] | Potency [12] | Potency [13] | outcome [14] | Potency [15] | Potency [16] | outcome [17]

CN1CN(C)CN(C)C1
inactive: Potency [1] | Potency [2] | Potency [4] | Potency [5] | Potency [6] | Potency [7] | Potency [8] | Potency [11] | Potency [12] | Potency [13] | outcome [14] | Potency [15] | Potency [16] | outcome [17]

CC=O
active: Potency [1] 403 nM | Potency [4] 28.6 µM | Potency [5] 28.6 µM | Potency [7] 16.1 nM | Potency [10] 1.28 µM | Potency [11] 57 µM | Potency [12] 57 µM | Potency [16] 10.1 µM
inactive: Potency [2] | Potency [6] | Potency [13] | outcome [14] | Potency [15]

CCCCCCCCCCCCOC(=O)c1cc(O)c(O)c(O)c1
inactive: Potency [2] | Potency [3] | Potency [8] | Potency [13] | outcome [14]
active: Potency [1] 30.5 µM and 34.4 µM | Potency [4] 43.1 µM | Potency [5] 34.2 µM and 6.11 µM | Potency [7] 1.21 µM and 2.17 µM | Potency [10] 68.3 µM and 61.1 µM | Potency [11] 34.2 µM and 68.6 µM | Potency [12] 68.3 µM and 68.6 µM | Potency [16] 60.9 µM
68.3 µM (active) and inactive: Potency [15]
